Source: ChEMBL document CHEMBL3988442, “University of Dundee, Small-Polar-MMV Screening Library” (2021)
The whole screen tested about 48,000 compounds, of which about 13,000 (27%) showed an effect of 50% or more. The list shows a part of the results.

What follows are compounds tested on Wolbachia pipientis (assay: Anti-Wolbachia Cell-Based Screen). Conditions: 5 µM.
Type: functional
Set-up: scale not given: in the data most compounds retested in dose-response had high values

Row | Structure (SMILES) | Percent Effect [%]
1 | CNC(=O)c1ccccc1-c1ccc(S(C)(=O)=O)cc1 | 101.9
2 | FC(F)(F)C1CN(Cc2cccc(OCc3ccccn3)c2)CCO1 (stereo not drawn) | 94.94
3 | Cc1cc(NCCc2c(C)n[nH]c2C)nc(-c2cccnc2)n1 | 90.29
4 | CCc1csc(C2CCCN(C(=O)c3ccco3)C2)n1 (stereo not drawn) | 94.24
5 | O=C1C(NCc2nnc3n2CCCC3)CCN1CC(F)(F)F (stereo not drawn) | -0.8085
6 | CCOc1ccc2nc(CN3CCC(CN)C3)ccc2c1 (stereo not drawn) | 6.34
7 | Cc1n[nH]c(C2CN(C(=O)c3ccc(=O)n(C)c3)CCO2)n1 (stereo not drawn) | -1.43
8 | CC(C)N(C)CC(=O)NCC(O)c1cc2ccccc2s1 (stereo not drawn) | -11.06
9 | CC(NC(=O)NCCCN(C)S(C)(=O)=O)c1cccc(Cl)c1 (stereo not drawn) | -5.228
10 | O=C(c1cccn1Cc1cccs1)N1CCN(C(=O)C2CC2)CC1 | -0.05599
11 | Cc1noc(C)c1CN1Cc2cn(C)nc2C(COCC2CC2)C1.O=C(O)C(F)(F)F.O=C(O)C(F)(F)F (stereo not drawn) | 0.03565
12 | COCc1cccc(NS(=O)(=O)c2cc(C(=O)O)cs2)c1 | -2.674
13 | COCCC(=O)N1CC[C@H]2C(=O)N(c3ccsc3)CCO[C@H]2C1 | -5.602
14 | Cc1ccc(NC(=O)N2CCOC(C)(c3cnn(C)c3)C2)c(C)c1 (stereo not drawn) | 16.86
15 | COc1ccc(C)cc1CC(=O)NS(=O)(=O)c1ccc(C(N)=O)cc1 | 115.9
16 | O=C(CNC(=O)C1CC1)NCCOc1cccc(Cl)c1Cl | 3.053
17 | COc1ccccc1CN1CC(O)CN(C(=O)OCC(C)C)CC1=O (stereo not drawn) | 126.7

Row | Structure (SMILES) | Percent Effect [%]
18 | COc1ccccc1OC1CCN(Cc2cnc(N(C)C)nc2)CC1 | -4.548
19 | CCOc1cccc(NC(=O)c2cnc(C)cn2)n1 | 87.8
20 | CN1C[C@@H](COCC2CC2)[C@H]2CCN(Cc3ccco3)CC[C@H]2C1=O.O=C(O)C(F)(F)F | -15.86
21 | Cc1ccoc1C(=O)NC1CCN(C(=O)Nc2ccccn2)CC1 | 143.8
22 | O=C(Cc1ccc2c(c1)CCCC2)N[C@@H]1CC[C@@H](n2ccnc2)[C@@H]1O | 128.7
23 | COc1cccn(C(C)C(=O)NC2CCCC2)c1=O (stereo not drawn) | 10.4
24 | CC(C)CC(=O)N1CCC(Nc2nc(O)cc(-c3ccsc3)n2)CC1 | 93.38
25 | CC(C)(C)c1ncc(C(=O)NCCNC(=O)c2ccc(O)cc2)s1 | 102.8
26 | O=C(O)C(F)(F)F.O=C(O)C(F)(F)F.O=C(O)c1c(-c2ccncc2)ncc2c1CCN(C1CCOC1)C2 (stereo not drawn) | -10.9
27 | CC(Oc1ccccc1C(F)(F)F)C(=O)NCCC(=O)N(C)C (stereo not drawn) | 4.179
28 | CNC(=O)c1cnc(/C=C/c2ccc(OC)c(O)c2)s1 | -1.59
29 | CC(=O)N1CCN(C(=O)CCOc2ccc(C(C)C)cc2)CC1 | -11.35
30 | Cc1ccc(C(=O)NCCCC2(C3OCCO3)CCOCC2)cc1C | -3.842
31 | CN(C)C(=O)N1CCn2c(Cn3cccn3)cnc2C1 | -38.04
32 | COCCCC1CCCN(C(=O)CCc2csc(N)n2)C1 (stereo not drawn) | 18.03
33 | O=C(c1cc(C2CC2)nc2onc(-c3ccccc3)c12)N1CC(O)C1 | 1.744
